In all, about 310,000 compounds went through this assay and about 14,000 (4.5%) showed an effect of 50% or more. Effects have a minus sign here. This excerpt belongs to a sample that is enriched for strong results.
Biological target: human ether-à-go-go-related gene (hERG) potassium channel (human, UniProt Q12809)
Assay: primary screen, population patch clamp on CHO cells stably expressing hERG; higher = less effect of the substance
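Note: peak tail current of the secondary pulse compared with the same well before compound.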

Sequence of human ether-à-go-go-related gene (hERG) potassium channel (Q12809 whole entry, looked up): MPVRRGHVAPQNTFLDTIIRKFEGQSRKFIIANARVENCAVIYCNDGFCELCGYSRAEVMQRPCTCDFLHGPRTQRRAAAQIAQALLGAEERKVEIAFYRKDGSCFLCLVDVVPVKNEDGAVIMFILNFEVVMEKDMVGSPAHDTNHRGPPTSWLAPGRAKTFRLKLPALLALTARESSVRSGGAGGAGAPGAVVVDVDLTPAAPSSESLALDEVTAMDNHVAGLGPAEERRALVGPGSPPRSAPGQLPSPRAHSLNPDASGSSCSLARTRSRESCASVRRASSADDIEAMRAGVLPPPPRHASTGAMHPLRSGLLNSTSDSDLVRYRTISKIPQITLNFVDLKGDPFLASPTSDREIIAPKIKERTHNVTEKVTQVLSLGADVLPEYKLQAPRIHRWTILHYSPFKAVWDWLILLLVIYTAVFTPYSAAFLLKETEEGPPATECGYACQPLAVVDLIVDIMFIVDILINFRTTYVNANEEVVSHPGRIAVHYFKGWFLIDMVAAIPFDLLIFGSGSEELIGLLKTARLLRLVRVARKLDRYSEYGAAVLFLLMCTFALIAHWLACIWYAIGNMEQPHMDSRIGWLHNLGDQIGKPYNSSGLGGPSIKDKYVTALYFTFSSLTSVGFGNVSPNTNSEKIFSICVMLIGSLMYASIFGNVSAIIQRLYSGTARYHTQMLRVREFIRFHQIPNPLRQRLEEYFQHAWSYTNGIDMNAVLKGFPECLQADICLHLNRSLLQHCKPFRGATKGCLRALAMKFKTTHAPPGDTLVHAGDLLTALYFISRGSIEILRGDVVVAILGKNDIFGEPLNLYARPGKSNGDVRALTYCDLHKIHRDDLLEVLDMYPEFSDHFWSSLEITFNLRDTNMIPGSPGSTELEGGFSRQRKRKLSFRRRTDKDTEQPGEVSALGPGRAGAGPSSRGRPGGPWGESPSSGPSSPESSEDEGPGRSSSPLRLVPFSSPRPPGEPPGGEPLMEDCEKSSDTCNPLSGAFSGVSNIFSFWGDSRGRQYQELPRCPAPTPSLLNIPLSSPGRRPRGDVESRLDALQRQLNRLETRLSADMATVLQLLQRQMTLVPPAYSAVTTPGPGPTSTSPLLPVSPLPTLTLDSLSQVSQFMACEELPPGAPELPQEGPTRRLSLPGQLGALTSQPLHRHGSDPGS

SMILES | hERG current change (%, negative = inhibition) at 10uM [%]
Cc1c(NC(=O)CN2CCN(c3ccc([N+](=O)[O-])cc3)CC2)c(=O)n(-c2ccccc2)n1C | -50.1
OCC1(Cc2ccccc2C(F)(F)F)CCN(Cc2ccc3c(c2)CCO3)CC1 | -28.7
O=C(NC1CC1)C1=C[C@@H](c2ccc(C(F)(F)F)cc2)C[C@@H](OCc2ccc(CO)cc2)O1 | -63.2
Cc1cc(=O)oc(C)c1C(=O)NCc1ccccc1 | 11.2
Cc1ccc(N2CC(C(=O)N3CCCCCC3)CC2=O)cc1 (stereo not drawn) | 11.5
Cc1ccc(C(=O)NNC(=O)c2ccc(-n3cncn3)c([N+](=O)[O-])c2)cc1 | 12.2
Cc1c2cnn(CC(=O)NCCCN3CC(C)CC(C)C3)c(=O)c2c(C)n1Cc1ccccc1Cl (stereo not drawn) | -36.7
COc1ccccc1OCc1nc(Cc2ccc(Cl)cc2)no1 | -31.4
CC(=O)c1cccc(NC(=O)CN(C)Cc2ccc(OC(F)F)cc2)c1 | -55
O=C(NCC1CCCO1)C(c1ccco1)N(Cc1ccc(F)cc1)C(=O)CN1C(=O)c2ccccc2S1(=O)=O (stereo not drawn) | -7.48
CCCCOc1ccc(C(=O)Nc2ccc(N3CCN(C(=O)C(C)C)CC3)cc2)cc1 | 6.91
COCCCN1C(=O)/C(=C\c2cccs2)C(C(=O)OC)=C1C | -31.9
Cc1ccc(S(=O)(=O)N(C)c2ccc(C(=O)NCC3CCCO3)cc2)cc1 (stereo not drawn) | -16.7
CCOC(=O)N1CCN(C(=O)c2ccc3c(=O)n(Cc4ccc(Cl)cc4)c(=S)[nH]c3c2)CC1 | 4.36
CCc1n[nH]c(=S)n1N=C1CCC(C)CC1 (stereo not drawn) | 19.1
CCCCc1nnc(SCC(=O)Nc2nccs2)n1CC | 4.93
CCOc1ccc(CCNC(=O)COC(=O)/C=C/c2ccc(OC(F)F)c(OC)c2)cc1OCC | -15.2
Cc1ccc(NC(=O)c2cn(CCC#N)nc2-c2ccc3c(c2)OCCO3)c([N+](=O)[O-])c1 | -33.9
CC(C)(C)NC(=O)CCN(/N=C/c1ccccc1F)C1=NS(=O)(=O)c2ccccc21 | 15.7
O=C(CN1C(=O)/C(=C/c2ccc(C(F)(F)F)cc2)Sc2ccccc21)NCCCN1CCOCC1 | -65.6
O=C(NCCc1ccccc1)C1CCN(S(=O)(=O)c2cccs2)CC1 | -2.14

SMILES | hERG current change (%, negative = inhibition) at 10uM [%]
COc1ccc(NC(=O)CN2CCN(c3c(C)cccc3C)CC2)cc1 | -24.4
CC1(C)Cc2cccc(OCC(=O)Nc3ccccc3N3CCOCC3)c2O1 | -10.8
CC#CCN(Cc1ccco1)C(=O)c1ccc(OC2CCN(Cc3ccccn3)CC2)cc1 | -60.3
COc1ccc(/C=C/C(=O)NCCc2nc3ccccc3[nH]2)cc1 | 26.4
COc1ccc(NC(=S)N(CCCN2CCCC2)Cc2cccn2Cc2ccc(Cl)cc2)cc1Cl | -6.98
Cc1cc(NC(=O)C23CCC(C)(C(=O)O2)C3(C)C)no1 (stereo not drawn) | 12
Nc1nc(-c2ccc(Cl)cc2)cn1N | -2.98
COc1cccc(-c2ccc(NC(=O)C3CCCN(Cc4ccco4)C3)cc2)c1 (stereo not drawn) | 6.02
O=C(CN1CCOCC1)N/N=C/c1ccc(-c2ccc(C(=O)O)cc2)o1 | -12
CC(=O)NCCC(=O)Nc1nc(-c2ccccc2Cl)cs1 | -9.76
COc1ccc(NC(=O)NNC(=O)COc2ccc3cc(Br)ccc3c2)c(OC)c1 | 19.2
CCOC(=O)C1(Cc2ccccc2)CCCN(C(=O)c2cnn(CC)c2)C1 (stereo not drawn) | 10.1
COc1cc(CNCCc2c[nH]c3ccccc23)ccc1OCc1ccccc1F.Cl | -52
CCCC(c1nnnn1Cc1ccccc1)N1CCC(C(N)=O)CC1.Cl (stereo not drawn) | -3.44
COc1cc(C)c(CNCCc2c[nH]c3ccccc23)cc1C.O=C(O)C(=O)O | -36.9
O=C(COC(=O)c1ccccc1Br)Nc1ccccc1F | -21
CC(=O)Oc1ccc(/C=C(\NC(=O)c2ccco2)C(=O)Nc2ccc(C(C)=O)cc2)cc1 | -26.2
CCOc1ccc(-c2cc(C(=O)NCCCn3ccnc3)c3ccccc3n2)cc1 | -16
Cc1ccc(C(=O)Nc2nc3ccc(S(C)(=O)=O)cc3s2)o1 | -0.566
Nc1nc(CSCCO)nc(Nc2ccccc2)n1 | 9.39
COC(=O)C1=C(C)N(Cc2ccccc2)C(=O)N[C@H]1c1ccco1 | 5.95

SMILES | hERG current change (%, negative = inhibition) at 10uM [%]
CCCCn1c(O)c(C=NC2CCCCC2N)c(=O)[nH]c1=O (stereo not drawn) | 5.96
Cc1cc(C(=O)NC(C)CCc2ccccc2)ccc1[N+](=O)[O-] (stereo not drawn) | -29.5
COc1ccc(NS(=O)(=O)c2cccc(C(=O)NCC(c3ccc(OC)cc3)N3CCOCC3)c2)cc1 (stereo not drawn) | -26.1
O=C(Nc1ccc(F)cc1F)C1CCCN1S(=O)(=O)c1ccc(-c2ccc(=O)[nH]n2)s1 (stereo not drawn) | -33.5
O=C(NC1CCCCC1)c1ccccc1NC(=O)C1CC(=O)N(c2ccc(Cl)cc2)C1 (stereo not drawn) | 2.36
CCCCn1c(CN2CCN(c3cccc(Cl)c3)CC2)nc2c1c(=O)n(C)c(=O)n2C | -56.3
COCCNC(=S)N1CCN(C(c2ccccc2)c2ccccc2)CC1 | -10.1
Cc1ccc(-n2ncc3c2CC(C)(C)CC3NC(=O)CCc2ccncc2)cc1 (stereo not drawn) | -72.2
CN1CCN(c2ccc(NC(=O)c3cccc(OCc4ccccc4)c3)cc2)CC1 | -8.95
CCN1CCN(c2ccc(S(=O)(=O)N3CCCCC3)cc2NC(=O)COc2cc(C)ccc2Cl)CC1 | -14.1
Cc1ccc(-c2cc(-c3ccccc3)nc(N(C)N)n2)cc1 | 16.7
O=C(CSc1ccc2nnc(-c3ccccn3)n2n1)Nc1ccc2c(c1)OCO2 | -33.7
COc1cc2c(cc1OC)C(c1cccs1)N(C(=O)c1cccc(S(=O)(=O)N(C)C)c1)CC2 (stereo not drawn) | -70.7
CCOc1cccc(C2/C(=C(/O)c3ccc4c(c3)CC(C)O4)C(=O)C(=O)N2CCN2CCOCC2)c1 (stereo not drawn) | 14.7
O=C(CCNC(=O)c1ccccc1)NCCCc1ccccc1 | 6.54
O=C1Nc2ccccc2/C1=N\N1CCOCC1 | 2.95
COC(=O)c1[nH]c2cccc(C)c2c1NC(=O)CN1CCN(C(=O)c2ccco2)CC1 | -16.9
COc1ccc(NC(=O)C(NC(=O)CC2NC(=O)NC2=O)c2ccccc2)cc1 (stereo not drawn) | -2.49
Cc1ccc2c(c1)nnn2C1CCN(S(=O)(=O)c2cccc(S(=O)(=O)N(C)C)c2)CC1 | -16.7
Cc1ccc(S(=O)(=O)/C(C#N)=C/c2c(N3CCC(C(N)=O)CC3)nc3c(C)cccn3c2=O)cc1 | -71.4
CCn1c(CSc2ncn[nH]2)nc2cc(C(=O)O)ccc21 | -4.97

SMILES | hERG current change (%, negative = inhibition) at 10uM [%]
CSc1ccc(/C=C(/NC(=O)c2ccccc2)C(=O)NCCN2CCOCC2)cc1 | -44.8
CC(C)(C)C(=O)Oc1ccc2cc(-c3ccc4ccccc4n3)c(=O)oc2c1 | -10.5
CCOC(=O)C1CCN(Cc2ccc(OC)c(OCc3ccccc3)c2)CC1 | -38.3
O=C(CSc1ccc(-c2ccco2)nn1)NCc1ccccc1Cl | -49.1
O=C(Nc1ccc([N+](=O)[O-])cc1)c1cc(-c2ccccn2)nc2c(Cl)cccc12 | 33
O=C(COc1ccc2cc(Br)ccc2c1)N1CCCC1 | -50.1
Cc1cc(C)n(C(C)CC(=O)Nc2ccc(-c3ccno3)cc2)n1 (stereo not drawn) | 1.47
O=C(NC(=O)c1ccc(F)cc1)Nc1nc(-c2cccs2)cc(C(F)(F)F)n1 | 12.2
O=C(CN1CCCCCC1)Nc1ccc(Cl)cc1F | -2.05
COc1ccc(NC(=O)CN2CCN(S(=O)(=O)N3CCCCCC3)CC2)cc1 | -71.7
Cc1ccccc1C(=O)N=c1sccn1C | 24.7
C=CCn1c(SCc2nc3c(c(=O)[nH]c(=O)n3CCCC)n2CCC)nnc1-c1ccccc1 | -60.5
CC(C)(C)OC(=O)N1CCC(c2c(C(=O)NCC3CCN(C4CCCC4)C3)cnn2-c2ccccc2)CC1 (stereo not drawn) | -35.8
Cc1ccccc1NC(=O)CSc1n[nH]c(-c2ccco2)n1 | 10.1
Br.Cc1ccc(S(=O)(=O)CCSC(=N)N)cc1 | 13.1
COc1ccc(Cl)cc1N/C(N)=N/c1nc(C)cc(=O)[nH]1 | 20
Cc1ccccc1S(=O)(=O)Cc1ccc(C(=O)NC2CCCCC2)o1 | -1.84
COc1ccc(CN2CCC(C)CC2)cc1OCc1ccccc1 | -49.6
OCCN1CCN(c2nc(-c3ccccc3)c3cc(Cl)ccc3n2)CC1 | -26.2
NC(=O)C1CCN(C(=O)C2CC(=O)N(c3ccc(F)cc3)C2)CC1 (stereo not drawn) | 13.7
O=C(Cc1ccccc1)NCCc1cnc[nH]1 | 17.4

From publication PMC4336329 (PLoS ONE, 2015)
